# Test results taken from PubChem BioAssay AID504847 (National Center for Advancing Translational Sciences (NCATS), 2011).
# Screen size: about 400,000 compounds; about 3,700 (0.93%) were called active. Another 3% or so got no clear call; they are omitted. The call rests on the fitted dose curve; in most records, active means well fitted inhibition curve with a large enough effect; inconclusive means small, poorly fitted or top-dose-only effect, or another doubt; inactive means no such curve, though single readings can be large or run the other way. What follows is part of a selection rich in actives, with near analogues and random picks from the rest. Where a structure was tested more than once in an assay, its records may differ in their call.
# Molecular target: Vitamin D3 receptor (Homo sapiens) (UniProt P11473)
# Experiment: Inhibitors of the vitamin D receptor (VDR): qHTS
# Details: VDR-SRC2-3 peptide fluorescence polarization, 2 h; max response, negative = inhibition: active compounds read low
# Description: The vitamin D receptor (VDR) is a ligand-activated transcription factor and is partially responsible for the regulation of the endocrine system. This includes the transcriptional regulation of genes involved in the production of the parathyroid hormone (PTH) and the regulation of the blood calcium level. High levels of PHT can cause hypercalcemia in the case of primary and tertiary hyperparathyroidism. The VDR-mediated gene regulation, activated by its ligand 1,25-dihydroxyvitamin D3 (1,25-(OH)2D3), is governed by the recruitment of coactivators. Our hypothesis is that small molecules, with the ability to inhibit the interaction between VDR and certain coactivators, are able to selectively modulate VDR-mediated transcription. Our long term objective is the application these VDR-coactivator inhibitors to study the role of VDR-coactivator binding for specific VDR regulated genes. Ultimately, these molecules can be developed into new treatments for hypercalcemic hyperparathyroidism. No small molecule or non-peptide inhibitors are known for the VDR-coactivator interaction.
# In a collaboration between the University of Wisconsin, Milwaukee and the NIH Chemical Genomics Center (NCGC) a HTS-compatible enzymatic assay was developed. The assay uses fluorescence polarization as its read-out to measure the inhibition between VDR and coregulator peptide SRC2-3 exerted by small molecules. This assay was used to screen the NIH Molecular Libraries Small Molecule Repository (MLSMR).
# NIH Chemical Genomics Center [NCGC]
# NIH Molecular Libraries Probe Centers Network [MLPCN]
# Assay Submitter (PI): Alexander Arnold, University of Wilwaukee
# Both solutions are kept at 4 deg C and protected from light and dispensed using a Kalypsys dispenser. Then 23nl of compounds and controls are added with Kalypsys pintool. […] Plate is centrifuged at 1000 RPM for 15 seconds to remove any residual bubbles. The plate is then incubate at ambient room temperature for 2 hours.
# On the % scale 0 is the no-effect control and ±100 the full control effect; potency means the concentration at half of the fitted maximal effect.
# Vitamin D3 receptor (Homo sapiens), sequence (P11473 whole entry, looked up): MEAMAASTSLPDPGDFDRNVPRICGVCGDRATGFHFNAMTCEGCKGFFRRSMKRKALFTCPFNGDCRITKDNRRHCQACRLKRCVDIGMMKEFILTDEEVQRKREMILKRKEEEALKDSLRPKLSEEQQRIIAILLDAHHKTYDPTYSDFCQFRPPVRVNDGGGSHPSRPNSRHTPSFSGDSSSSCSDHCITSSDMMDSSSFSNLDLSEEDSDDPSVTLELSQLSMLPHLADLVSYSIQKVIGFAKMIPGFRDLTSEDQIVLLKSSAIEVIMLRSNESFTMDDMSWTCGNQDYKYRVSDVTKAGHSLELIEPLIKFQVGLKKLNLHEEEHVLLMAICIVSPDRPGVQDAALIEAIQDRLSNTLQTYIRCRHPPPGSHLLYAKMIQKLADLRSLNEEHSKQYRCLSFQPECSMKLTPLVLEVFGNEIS
SMILES,Potency,"max response, negative = inhibition"
NCCCNCCCCN(CCCN)/[N+]([O-])=N/O,,8.85% (inactive)
CCOC(=O)c1cccc(NS(=O)(=O)c2cc(-c3cnc(C)o3)ccc2OC)c1,,1.33% (inactive)
CC1=C(c2ccc(F)cc2)S(=O)(=O)N=C1N1CCC(C(=O)NCCc2ccccc2C)CC1,,9.29% (inactive)
O=C(Cn1cnc2c(OCc3ccccc3)ncnc21)NCc1nc2ccccc2[nH]1,79.4 µM (active),
CCOc1ccc2nc(N3CCCC(C(=O)Nc4cc(C)ccc4C)C3)sc2c1 (stereo unspecified),,5.91% (inactive)
O=C(/C=C(O)/C=C/c1ccc(O)cc1)/C=C/c1ccc(O)cc1,,-24.8% (inactive)
O=C(NC1=CC(=O)c2ccccc2C1=O)c1ccccc1,11.2 µM (active),
Cn1c(=O)[nH]c(=O)c2c1[nH]c(=S)n2Cc1ccccc1,89.1 µM (active),
CC(C)(C)SCCNC(=O)c1cccc([N+](=O)[O-])c1,,-16.4% (inactive)
FC(F)(F)c1ccccc1-c1nc(-n2ccnc2)c2ccccc2n1,50.1 µM (active),
CCc1ccc(OCCCn2c(CCCNC(=O)C3CCCCC3)nc3ccccc32)cc1,,-1.15% (inactive)
COc1ccc(NC(=O)Cn2c(=O)n(CCC(C)C)c(=O)c3cccnc32)cc1Cl,,11.2% (inactive)
Cc1ccc(Sc2cc(C(=O)c3ccccc3C(=O)O)ccc2[N+](=O)[O-])cc1,,-16.9% (inactive)
CC(=O)Nc1ccc(S(=O)(=O)N2N=NC3C2C2CC4C3(CN(C(=O)OC(C)(C)C)S4(=O)=O)O2)cc1 (stereo unspecified),,-28.4% (inactive)
O=C(Nc1ccccc1N1CCCC1)c1ccc2ccccc2c1,,-2.28% (inactive)
CCCCNC(=O)c1ccc2c(c1)NC(=O)C(C(C)C)N2 (stereo unspecified),,-3.65% (inactive)
Cc1nn(CC(=O)N2CCN(c3cccc(C(F)(F)F)c3)CC2)c(=O)c2cc3sccc3n12,,-6.46% (inactive)
CC(Nc1ccc(-c2nc(-c3ccco3)no2)cc1[N+](=O)[O-])c1ccccc1 (stereo unspecified),,0.644% (inactive)
CCCCCCCCCc1ccc(OCCOCCOCCOCCOCCOCCOCCOCCOCCO)cc1,,1.96% (inactive)
CC(Sc1nnnn1C)C(=O)NC(=O)NC1CCCCC1 (stereo unspecified),,15% (inactive)
COc1ccccc1CNC(=O)c1ccc(-n2c(C)cc3c2CCCC3)cc1,,13.6% (inactive)
Cc1c(-c2nsc(NC(=O)c3cccc(Cl)c3)n2)nnn1-c1ccccc1C(F)(F)F,,1.99% (inactive)
CC1CN(Cc2ccco2)C(=S)N(c2ccccc2)C1=O (stereo unspecified),,8.1% (inactive)

SMILES,Potency,"max response, negative = inhibition"
CCOc1ccc(NC(=O)Cn2c(C)ccc(C#N)c2=O)cc1,,-0.0869% (inactive)
CC(=O)c1ccccc1NC(=O)C1CC(=O)N(c2ccc3c(c2)OCCO3)C1 (stereo unspecified),,0.279% (inactive)
O=C(Nc1ccc(N2CCOCC2)cc1)c1ccc(-c2ccccc2[N+](=O)[O-])o1,,-16.6% (inactive)
CC(=O)N1c2ccc(S(=O)(=O)N3CCCCCC3)cc2CC1C(=O)NCc1ccccc1C (stereo unspecified),,5.71% (inactive)
O=C(NNC(=O)c1ccccc1O)c1ccccc1O,,10.5% (inactive)
COc1cc(OC)c(NC(=O)Cc2ccc(-n3c(C)nc4cccnc43)cc2)cc1Cl,,1.5% (inactive)
Oc1c(C(c2ccccc2Cl)N2CCOCC2)sc2nc(-c3ccco3)nn12 (stereo unspecified),,10.6% (inactive)
CCOC(=O)c1c(NC(=O)CSc2nccc(=O)[nH]2)sc(C)c1C,,-12.3% (inactive)
Cc1cccc(C2CC(=O)Oc3c2c(=O)n(C)c2ccccc32)c1 (stereo unspecified),,0.823% (inactive)
CCCCCn1c(CCCNC(=O)c2ccccc2OC)nc2ccccc21,,10.5% (inactive)
NS(=O)(=O)c1ccc(NC(=O)CSc2nnc3c(n2)[nH]c2ccccc23)cc1,,5.25% (inactive)
Cc1cccn2c(=O)c(/C=C(\C#N)C(N)=O)c(N3CCCCCC3)nc12,,-6.66% (inactive)
COc1ccc(CNC(=O)C2=Cc3cccc(OC)c3OC2)cc1OC,,-2.19% (inactive)
O=C(NCc1ccccc1)c1cccc(NC(=O)N2CCSc3ncccc32)c1,,4.27% (inactive)
CCOC(=O)c1ccc(-c2ccc(/C=C(\C#N)C(=O)Nc3ccc(OCC)cc3)o2)cc1,,-4.51% (inactive)
Cc1cccc(NC(=O)Cn2nc(-c3ccc(Cl)cc3)c3ccccc3c2=O)c1,,4.43% (inactive)
Cc1ccc(-c2nc3cccc(C)n3c2Nc2ccc3c(c2)OCCO3)cc1,,-25.9% (inactive)
CN(C)S(=O)(=O)N1CCC(Oc2cccc(C(=O)NCCCC3CCCC3)c2)CC1,28.2 µM (active),
N#Cc1c(N2CCCCC2)nc(N)c2c(N)nc(SCC(=O)O)cc12,50.1 µM (active),
Cc1cc(C)c(-c2n[nH]c3c2C(c2ccccc2F)N(CCO)C3=O)c(O)c1 (stereo unspecified),,7.23% (inactive)
CCOC(=O)C1=NOC(Cn2cc(C(C)=O)c(=O)[nH]c2=O)C1 (stereo unspecified),,1.11% (inactive)
O=C1/C(=C\c2ccc([N+](=O)[O-])cc2)CS(=O)(=O)C/C1=C/c1ccc([N+](=O)[O-])cc1,39.8 µM (active),
c1ccc(Cn2nnc3c(N4CCCCC4)ncnc32)cc1,,7.87% (inactive)

SMILES,Potency,"max response, negative = inhibition"
O=C1CC(c2ccccc2)CC2=C1C(c1ccco1)n1nc(C(F)(F)F)nc1N2 (stereo unspecified),,-0.088% (inactive)
CCOC(=O)N1CCc2c(sc(NCc3cccc(F)c3)c2C(=O)Nc2ccccc2OCC)C1,,-13.2% (inactive)
Nc1scc[n+]1Cc1cccc2cccnc12,,4.69% (inactive)
CCC(=O)Nc1ccc2nc(SCC(=O)N3CCc4ccccc43)sc2c1,,13% (inactive)
C[C@]12CC[C@@H]3c4ccc(O)cc4C[C@@H](CCCCCCCCCS(=O)CCCC(F)(F)C(F)(F)F)C3[C@@H]1CC[C@@H]2O (stereo partly specified),,-2.01% (inactive)
CCOC(=O)C1CCCN(C(=O)CN(c2ccc(OC)cc2)S(=O)(=O)c2c(C)noc2C)C1 (stereo unspecified),,-22.5% (inactive)
O=C(c1cc(-c2ccc(O)cc2)on1)N1CCOCC1,,4.52% (inactive)
O=C(O)C(c1ccccc1)N1C(=O)/C(=C\c2ccc(-c3cccc(Cl)c3)o2)SC1=S (stereo unspecified),79.4 µM (active),
Cn1c(=O)[nH]c(=O)c2c1nc(NCCc1ccccc1)n2Cc1ccc(F)cc1,,-22.7% (inactive)
Cc1c2cnn(-c3ccccc3)c(=O)c2c(C)n1C(C)C(=O)Nc1ccc(Br)cc1F (stereo unspecified),,11.8% (inactive)
CN1[C@H]2CC(OC(=O)[C@@H](CO)c3ccccc3)C[C@H]1[C@H]1O[C@H]12 (stereo partly specified),,7.07% (inactive)
CC1CCN(C(=S)c2cccc([N+](=O)[O-])c2)CC1,,9.7% (inactive)
O=C(c1cccnc1)N(c1cc2sc(=O)oc2c2ccccc12)S(=O)(=O)c1ccccc1,25.1 µM (active),
O=C(NCCCO)C(=O)Nc1c2c(nn1-c1ccccc1)CSC2,,5.32% (inactive)
CCOC(=O)c1nnn(CC(=O)NC(=O)Nc2ccccc2F)c1C(=O)OCC,,1.08% (inactive)
CCOc1ccc(N(CC)C(=O)c2cc3c(=O)oc4ccccc4c3s2)cc1,,-18% (inactive)
O=C(Oc1ccccc1C(=S)N1CCCCC1)c1cc([N+](=O)[O-])cc([N+](=O)[O-])c1,89.1 µM (active),
COc1ccc(-c2cc(C(=O)NC(Cc3c[nH]c4ccccc34)C(=O)O)c(C)o2)cc1OC (stereo unspecified),44.7 µM (active),
O=C(Nc1ccccc1Cl)/C(Cl)=C(\Cl)S(=O)c1ccccc1 (stereo unspecified),3.98 µM (active),
O=c1cc(O)c(-c2cccc(C(F)(F)F)c2)c(Cl)[nH]1,,13.8% (inactive)
Oc1cc(O)c2c(c1)OC(c1ccc(O)c(O)c1)C(O)C2 (stereo unspecified),35.5 µM (active),-19.6% (inactive)
O=S(=O)(c1ccccc1)c1nc(-c2ccc(Cl)cc2Cl)oc1N1CCCCC1,,1.4% (inactive)
COc1ccc(CC(=O)NCC(=O)N/N=C/c2cc(Br)ccc2OC)cc1,,13.7% (inactive)

SMILES,Potency,"max response, negative = inhibition"
CCN(CC)CCNC(=O)Cn1ncc2c3ccccc3n(Cc3ccccc3C)c2c1=O,,13.4% (inactive)
CCOc1ccc(NC(=O)CSc2nnc3c(n2)[nH]c2ccc(S(=O)(=O)N4CCOCC4)cc23)cc1,,3.89% (inactive)
CCCCC/C=C\C[C@H](O)/C=C/C=C/C=C/[C@@H](O)CCCC(=O)O,,7.71% (inactive)
C#CCN1C(=O)C(O)(CC(=O)c2cc(OC)ccc2OC)c2ccccc21 (stereo unspecified),,-3.89% (inactive)
CCn1cc(C(=O)NCC2COc3ccccc3O2)c2cc(OC)c(OC)cc2c1=O (stereo unspecified),,-12.1% (inactive)
CCN1C(=O)c2ccccc2S(=O)c2ccc(C(=O)NCc3ccc(F)cc3)cc21 (stereo unspecified),,-17% (inactive)
CCC1CCCCN1Cc1c(O)ccc2c(=O)c(Oc3ccccc3Cl)c(C(F)(F)F)oc12 (stereo unspecified),,-11.4% (inactive)
CCn1c(CNC(=O)c2ccc(OC)c(OC)c2)nnc1SCC(=O)Nc1ccccc1,,2.26% (inactive)
Cc1ccc(C)c(NC(=S)NCC(c2cccnc2)N2CCOCC2)c1 (stereo unspecified),,-7.85% (inactive)
Cc1cccc(C(=O)N2CCc3cc(CNC(=O)Cc4ccc(F)cc4)ccc32)c1,,6.68% (inactive)
O=C(/C(=C/c1cccc(Cl)c1)c1nc2ccccc2[nH]1)c1ccccc1,79.4 µM (active),
COc1cc(OC)c(C(=O)Nc2ccc(N(C)C)cc2)cc1OC,,-2.21% (inactive)
Cc1ccccc1NC(=O)Cn1cc(C(=O)C2CC2)c2ccccc21,,8.49% (inactive)
Cc1ccc(NC(=O)Cc2ccc(NC(=O)N3CCCCc4ccccc43)cc2)cc1,,6.32% (inactive)
Cc1ccc(NC(=O)C(=O)NCC(c2cccnc2)N2CCOCC2)cc1 (stereo unspecified),,7.68% (inactive)
O=C(Nc1c(C(=O)N2CCN(c3ccc(F)cc3)CC2)oc2ccccc12)c1ccco1,,-2.38% (inactive)
O=C(Nc1ccccc1)c1nnsc1S(=O)(=O)c1ccc(Cl)cc1,25.1 µM (active),
Cc1ccc(C)c(Nc2nnc(-c3ccc(C)c(S(=O)(=O)N4CCCCC4)c3)c3ccccc23)c1,,2.71% (inactive)
CCOc1cc(C(=S)N2CCOCC2)ccc1OS(=O)(=O)c1ccc(Br)cc1,,-11.5% (inactive)
O=C(Nc1cc(C(=O)Nc2ccc(S(=O)(=O)O)cc2)cc(C(=O)Nc2ccc(S(=O)(=O)O)cc2)c1)Nc1cc(C(=O)Nc2ccc(S(=O)(=O)O)cc2)cc(C(=O)Nc2ccc(S(=O)(=O)O)cc2)c1,,4.66% (inactive)
Cc1ccc(/C=N/NC(=O)CSc2nc3ccccc3o2)cc1,79.4 µM (active),
